We go through nine compounds from PubChem BioAssay (NCATS).

Common to all, as to assay: qHTS profiling for inhibitors of Plasmodium falciparum proliferation (AID 504749); note: nearly all actives have a fitted effect of over 60% in size
Details in all cases: P. falciparum in erythrocytes, SYBR Green DNA, 72 h; series mostly up to 28.7 µM

Assay [1] concerns CP217. A digest of the protocol:
(§1)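 Fluorescence of SYBR Green-bound parasite DNA, read at 485/535 nm, served as the growth measure. Infected erythrocytes were cultured with compound 72 h; artemisinin (0.29 uM) and DMSO wells defined the normalization range.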

In assay [2] the test system is CP238. An outline of the steps: as §1
Assay [3] has as its system CP250. An outline of the steps:
as §1

The test system of assay [4] is CP252. A digest of the protocol: as §1
Assay [5] relates to CP256. A digest of the protocol: as §1
The subject of assay [6] is CP260. A digest of the protocol: as §1
Assay [7] relates to CP265. An outline of the steps: as §1
For assay [8], the system named is CP266. An outline of the steps:
as §1

In assay [9] the test system is CP268. An outline of the steps:
as §1

The test system of assay [10] is CP269. An outline of the steps: as §1
Assay [11] has as its system CP286. A digest of the protocol:
as §1

Assay [12] deals with CP291. An outline of the steps:
as §1

Assay [13] deals with CP297. An outline of the steps:
as §1

Assay [14] has as its system CP305. A digest of the protocol:
as §1

Assay [15] deals with CP315. A digest of the protocol: as §1
The subject of assay [16] is CP325. A digest of the protocol:
as §1

Assay [17] deals with CP329. An outline of the steps: as §1
For assay [18], the system named is CP237. An outline of the steps:
as §1

For assay [19], the system named is CP247. A digest of the protocol:
as §1

The test system of assay [20] is CP262. A digest of the protocol:
as §1

Results filed as inconclusive are left out. Activity calls are given as the source filed them. Calls come from the whole dose curve; as a rule, active = well fitted inhibition curve with a large enough effect; inconclusive = small, poorly fitted or top-dose-only effect; inactive = flat fitted curve, though single readings scatter.
Potency is the fitted concentration of half-maximal effect.

With `c1ccc(C2CC2)c(OCC2=NCCN2)c1`, the Potency entry in [1], in assay [2], in assay [3], in assay [4], in [5] and in [6] was “inactive” in each case. In addition, the Potency result in assay [7], in assay [8], in assay [9], in assay [10], in assay [11] and in [12] was “inactive” throughout. The Potency result in [13], in [14], in assay [15], in assay [16] and in assay [17] was “inactive” throughout.

For the compound `COc1ccc(C(=O)c2c(C)n(CCN3CCOCC3)c3ccccc23)cc1`, the Potency result in assay [1], in assay [18], in assay [2], in assay [19], in assay [4] and in assay [5] was “inactive” each time. The Potency entry in assay [6], in assay [20], in [7], in assay [9], in [10] and in [11] was “inactive” throughout. In addition, the Potency result in assay [12], in assay [13], in [14], in assay [15], in assay [16] and in [17] was “inactive” in each case.

`CCCC1CCCCN1` (stereo unspecified): the Potency result in assay [1], in [18], in assay [2], in [4], in assay [5] and in [6] was “inactive” throughout. For the same compound, the Potency entry in assay [20], in [7], in assay [9], in assay [10], in assay [11] and in assay [12] was “inactive” in each case. Besides, the Potency result in [13], in assay [14], in assay [15], in [16] and in assay [17] was “inactive” each time.

Take `CN1C[C@H](CNC(=O)OCc2ccccc2)C[C@@H]2c3cccc4c3c(cn4C)C[C@H]21`: the Potency is 7.94 µM (active) in assay [1]; 8.91 µM (active) in assay [18]; 11.2 µM (active) in assay [2]; 10 µM (active) in assay [4]; 6.31 µM (active) in assay [5]; 11.2 µM (active) in assay [6]. The values for the Potency in assay [20], in assay [7] and in assay [11] were 6.75 µM (active), 5.62 µM (active) and 8.91 µM (active), respectively.

Consider `N#CC(C#N)=Cc1ccc(O)c(O)c1`, for which the Potency entry in assay [1], in assay [18], in assay [2], in assay [19], in assay [4] and in [6] was “inactive” in each case. Further, the Potency entry in assay [20], in [7], in [8], in assay [9], in assay [10] and in [11] was “inactive” in each case. In addition, the Potency entry in assay [12], in assay [14], in assay [15], in [16] and in assay [17] was “inactive” in each case.

Take `O=c1[nH]c2ccccc2n1C1CCN(CCCC(c2ccc(F)cc2)c2ccc(F)cc2)CC1`: the Potency entry in [1], in assay [2], in assay [19], in [3], in assay [4] and in assay [20] was “inactive” in each case. Further, the Potency result in [7], in [8], in assay [9], in [12], in assay [14] and in [17] was “inactive” throughout. Moreover, the Potency in [18] was 7.94 µM (active); in assay [6], 12.6 µM (active); in assay [11], 11.2 µM (active).

On to `O=c1[nH]c2ccccc2n1CCCN1CCC(n2c(=O)[nH]c3cc(Cl)ccc32)CC1`, for which the Potency in assay [18] is 7.94 µM (active); in assay [6], 11.2 µM (active); in assay [11], 11.2 µM (active); in assay [13], 8.49 µM (active). Further, the Potency entry in [20], in assay [8] and in assay [16] was “inactive” each time.

In the case of `CCC1(C2=NCCN2)Cc2ccccc2O1` (stereo unspecified), the Potency in [18] is 10 µM (active); in assay [13], 9.53 µM (active). Moreover, the Potency result in [20] was “inactive”.

As to `Oc1ccc(Cl)cc1Cc1ccccc1`, the Potency result in [2], in assay [3], in [20], in assay [8], in [11] and in assay [15] was “inactive” each time. Moreover, the Potency entry in assay [16] and in assay [17] was “inactive” each time.
